Outcome data for 45 molecules are collected here from PubChem BioAssay AID624136 (Broad Institute, 2012).

The whole screen tested about 17,000 compounds, of which about 75 (0.4%) were called active.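 Rule for the calls: active = compounds whose four printed spots each glow above background more than chance allows, each with a p-value under 7%; inactive = the rest.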 What follows is part of a selection rich in actives, with near analogues and random picks from the rest.

The assay concerns mutant tumor protein p53 (GST-tagged), Homo sapiens. Description: small molecules binding GST-tagged mutant p53 – biochemical, small molecule microarray, anti-GST fluorescence, primary screen (AID 624136).
Consider `C[C@@H]1CN([C@H](C)CO)C(=O)c2cccc(NC(=O)Nc3ccc(F)cc3)c2O[C@@H]1CN(C)Cc1ccc(C(F)(F)F)cc1`, for which the molecule was classed as inactive.

With `O=C(NCc1cccnc1)c1cnn2c(C(F)F)cc(-c3ccccc3)nc12`, the call was inactive.

For `CNC[C@H]1OCCCC[C@@H](C)Oc2ccc(NC(=O)c3ccncc3)cc2C(=O)N([C@H](C)CO)C[C@H]1C`, the molecule was called inactive.

Turning to `Cn1nnc2cc(C(=O)N(CCO)c3ccccc3)ccc21`, the call was inactive.

With `C[C@@H]1CN([C@@H](C)CO)C(=O)Cc2cc(NC(=O)Cc3cn(C)c4ccccc34)ccc2O[C@H]1CN(C)Cc1ccc(C(=O)O)cc1`, the outcome was inactive.

For the molecule `Cc1noc(C)c1S(=O)(=O)Nc1cccc2c1O[C@H](CN(C)Cc1ccc(C(F)(F)F)cc1)[C@H](C)CN([C@@H](C)CO)C2=O`, the molecule was called inactive.

Turning to `CC(=O)Nc1ccccc1-c1cn(CC(=O)N2CCOCC2)nn1`, the molecule was classed as inactive.

`CCCN(C)C[C@@H]1OCCCC[C@H](C)Oc2ccc(NS(=O)(=O)c3ccc(C)cc3)cc2C(=O)N([C@H](C)CO)C[C@@H]1C`: the outcome was inactive.

`Cc1noc(C)c1NC(=O)Nc1ccc2c(c1)C(=O)N([C@@H](C)CO)C[C@H](C)[C@@H](CN(C)C)O2`: the call was inactive.

In the case of `C[C@@H]1CN([C@@H](C)CO)C(=O)c2cc(N(C)C)ccc2O[C@@H](C)CCCCO[C@@H]1CN(C)C(=O)CCC(F)(F)F`, the call was inactive.

With `CC(C)NC(=O)Nc1ccc2c(c1)C(=O)N([C@H](C)CO)C[C@H](C)[C@@H](CN(C)C(=O)CCCN(C)C)OCCCC[C@@H](C)O2`, the outcome was inactive.

On to `Cc1noc(C)c1S(=O)(=O)Nc1ccc2c(c1)CC(=O)N([C@@H](C)CO)C[C@H](C)[C@H](CN(C)C(=O)Nc1ccccc1)O2`, for which the call was inactive.

As for `CC(C)NC(=O)N(C)C[C@@H]1OCCCC[C@@H](C)Oc2ccc(NC(=O)CCCN(C)C)cc2C(=O)N([C@@H](C)CO)C[C@@H]1C`, the call was inactive.

Take `COc1ccc(S(=O)(=O)Nc2ccc3c(c2)C(=O)N([C@@H](C)CO)C[C@@H](C)[C@H](CN(C)S(=O)(=O)c2cccs2)O3)cc1`: the result was inactive.

As to `COc1ccc(NC(=O)N(C)C[C@H]2Oc3ccc(NS(=O)(=O)c4ccc(C)cc4)cc3C(=O)N([C@@H](C)CO)C[C@H]2C)cc1`, the call was inactive.

Take `COc1ccc(C(=O)CCC(=O)Nc2cccnc2)c(OC)c1`: the result was inactive.

Regarding `C[C@H](CO)N1C[C@H](C)[C@H](CN(C)S(=O)(=O)c2cccs2)OCCCC[C@H](C)Oc2ccc(NC(=O)CCCN(C)C)cc2C1=O`, the result was inactive.

Consider `CCOC(=O)c1c(CN2CCOCC2)nc2c3ccccc3ccn12`, for which the call was inactive.

Turning to `CS(=O)(=O)N(CC(=O)Nc1ccc(F)c(F)c1)c1ccccc1F`, the molecule was classed as inactive.

As to `COC(=O)c1ccccc1NC(=O)Cc1coc2cc(C)cc(C)c12`, the outcome was inactive.

Take `COc1ccc(-c2nnc(SCC(=O)Nc3c(C)n[nH]c3C)n2-c2ccccc2)cc1OC`: the molecule was classed as inactive.

Regarding `C[C@H]1CN([C@@H](C)CO)C(=O)Cc2cc(NC(=O)c3ccncc3)ccc2O[C@@H]1CN(C)C(=O)Nc1ccccc1`, the molecule was called inactive.

`C[C@@H]1CCCCO[C@H](CN(C)Cc2ccc3c(c2)OCO3)[C@@H](C)CN([C@H](C)CO)C(=O)c2cc(N(C)C)ccc2O1`: the outcome was inactive.

As to `O=C1N(CCS(=O)(=O)c2ccccc2)Cc2ccccc2[C@H]2OC(c3ccc(OCCCO)cc3)=N[C@@]12CCS(=O)(=O)c1ccccc1`, the result was inactive.

Take `C[C@H](CO)N1C[C@H](C)[C@H](CN(C)C(=O)Nc2ccc(F)cc2)Oc2ccc(NC(=O)Cc3cn(C)c4ccccc34)cc2CC1=O`: the outcome was inactive.

Regarding `C[C@H](CO)N1C[C@H](C)[C@H](CN(C)S(=O)(=O)c2ccc(Cl)cc2)Oc2c(NS(C)(=O)=O)cccc2C1=O`, the outcome was inactive.

For the molecule `C[C@@H]1CN([C@@H](C)CO)C(=O)c2cc(NC(=O)Cc3ccccc3)ccc2O[C@H]1CN(C)CC1CC1`, the result was inactive.

On to `C[C@H]1CN([C@@H](C)CO)C(=O)c2cc(NC(=O)NC3CCCCC3)ccc2O[C@@H]1CN(C)C(=O)Nc1cccc2ccccc12`, for which the outcome was inactive.

For the molecule `COc1ccccc1-c1nnc(SCC(=O)Nc2ccccc2)o1`, the result was inactive.

As to `C[C@@H]1CN([C@H](C)CO)C(=O)c2cc(NS(=O)(=O)c3ccccc3)ccc2O[C@@H](C)CCCCO[C@H]1CN(C)C(=O)C1CCCCC1`, the result was inactive.

With `Cc1ccc(S(=O)(=O)N(C)CC(=O)Nc2ccc(C#N)cc2)cc1`, the call was inactive.

In the case of `C[C@H]1CN([C@@H](C)CO)C(=O)c2cccc(NC(=O)Nc3cccc4ccccc34)c2O[C@@H]1CN(C)C(=O)NC1CCCCC1`, the molecule was classed as inactive.

As to `C[C@H](CO)N1C[C@H](C)[C@H](CN(C)S(=O)(=O)c2cccs2)Oc2c(NS(=O)(=O)c3ccc(Cl)cc3)cccc2C1=O`, the outcome was inactive.

As for `O=C(C1=C[C@H](c2csc3ccccc23)C[C@H](OCc2ccc(CO)cc2)O1)N1CCCCC1`, the molecule was classed as inactive.

Consider `C[C@@H]1CN([C@H](C)CO)C(=O)Cc2cc(NC(=O)Nc3ccc(F)cc3)ccc2O[C@@H]1CN(C)Cc1ccc2c(c1)OCO2`, for which the molecule was classed as inactive.

As to `C[C@@H]1CN([C@@H](C)CO)C(=O)Cc2cc(NS(=O)(=O)c3ccc(Cl)cc3)ccc2O[C@H]1CN(C)CC1CCCCC1`, the result was inactive.

On to `CNC[C@@H]1Oc2ncc(-c3ccc(F)cc3)cc2C(=O)N([C@H](C)CO)C[C@@H]1C`, for which the molecule was classed as inactive.

Turning to `CCNc1nc(NCC)nc(OCC#N)n1`, the molecule was called inactive.

For `CO[C@@H]1[C@@H](OC(N)=O)[C@@H](O)C(Oc2ccc3c(O)c(NC(=O)c4ccc(O)c(CC=C(C)C)c4)c(=O)oc3c2C)OC1(C)C` (stereo not given in full), the call was inactive.

Take `COc1ccc2ncnc(NCc3ccc4c(c3)OCO4)c2c1`: the result was inactive.

For the molecule `COc1ccc(S(=O)(=O)Nc2ccc3c(c2)CC(=O)N([C@H](C)CO)C[C@H](C)[C@H](CN(C)Cc2ccc(C(F)(F)F)cc2)O3)cc1`, the outcome was inactive.

As for `C[C@H]1CN([C@@H](C)CO)C(=O)Cc2cc(NC(=O)NC3CCCCC3)ccc2O[C@H]1CN(C)S(=O)(=O)c1cccs1`, the result was inactive.

On to `COc1ccc(CN(C)C[C@H]2Oc3c(NC(=O)c4cnccn4)cccc3C(=O)N([C@H](C)CO)C[C@@H]2C)cc1`, for which the outcome was inactive.

As to `COc1cc(CCC(=O)O)oc(=O)c1`, the call was inactive.

As to `C[C@H](CO)N1C[C@H](C)[C@@H](CN(C)C(=O)Nc2ccc3c(c2)OCO3)Oc2ccc(NS(=O)(=O)c3ccc(Cl)cc3)cc2C1=O`, the outcome was inactive.
